Laboratory results published in PubChem BioAssay (Tox21).
Where “and” joins values, the source holds several entries; their conditions need not be identical. Identical values can stand only once. Records with an inconclusive call do not appear. Where a structure was tested more than once in an assay, its records may differ in their call. Calls of active or inactive are those of the source. Unless noted, calls follow the shape of the dose curve; as a rule, active = well fitted curve in the direction sought with a large enough effect in the repeat runs; inconclusive = weak or mixed curves; inactive = no such curve, though single readings can be large; an effect the other way counts as inactive or inconclusive.

Columns and labels:
[1] = target: Thyrotropin receptor (Homo sapiens) (UniProt P16473); assay: qHTS assay to identify small molecule agonists of the thyroid stimulating hormone receptor (TSHR) signaling pathway (AID 1224843; calls by dose curve; also: nearly all actives have a fitted effect of over 45% in size)
Sequence of Thyrotropin receptor (Homo sapiens) (P16473 whole entry, looked up): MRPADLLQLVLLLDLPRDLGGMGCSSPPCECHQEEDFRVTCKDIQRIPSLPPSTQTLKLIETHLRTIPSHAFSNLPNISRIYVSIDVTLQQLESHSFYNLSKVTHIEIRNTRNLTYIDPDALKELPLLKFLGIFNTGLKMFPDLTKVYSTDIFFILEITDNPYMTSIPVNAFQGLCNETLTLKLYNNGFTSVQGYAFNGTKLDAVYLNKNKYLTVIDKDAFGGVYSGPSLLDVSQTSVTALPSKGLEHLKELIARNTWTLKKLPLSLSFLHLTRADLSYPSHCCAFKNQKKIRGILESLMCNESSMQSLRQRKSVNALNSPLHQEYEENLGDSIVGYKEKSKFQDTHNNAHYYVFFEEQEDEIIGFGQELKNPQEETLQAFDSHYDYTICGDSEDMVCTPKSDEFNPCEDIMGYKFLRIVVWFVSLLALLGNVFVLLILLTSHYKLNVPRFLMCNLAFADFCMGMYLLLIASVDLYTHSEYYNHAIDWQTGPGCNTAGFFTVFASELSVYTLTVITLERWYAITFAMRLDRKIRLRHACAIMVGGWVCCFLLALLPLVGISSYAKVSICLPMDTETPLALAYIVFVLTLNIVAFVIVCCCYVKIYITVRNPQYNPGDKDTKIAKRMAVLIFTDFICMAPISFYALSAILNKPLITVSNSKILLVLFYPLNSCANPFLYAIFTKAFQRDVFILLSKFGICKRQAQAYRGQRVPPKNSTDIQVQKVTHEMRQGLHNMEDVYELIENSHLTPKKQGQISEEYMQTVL
Summary of the method: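 TSHR-HEK293 cells in agonist mode, 30 min room-temperature step, then cAMP measured by competitive HTRF (cAMP-d2 with anti-cAMP cryptate) after 1 h at room temperature. Tested at 15 concentrations in triplicate.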

[2] = qHTS assay to identify small molecule agonists of the hypoxia (HIF-1) signaling pathway - cell viability counter screen (AID 1224844; calls by dose curve; also: nearly all actives have a fitted effect of over 50% in size)
Summary of the method: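 Luminescent ATP content (CellTiter-Glo, 30 min, room temperature) served as the viability measure in HRE-bla ME-180 cells exposed to compounds for 17 hrs in low-serum medium (0.5% dialyzed FBS).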

[3] = qHTS assay to identify small molecule agonists of H2AX (AID 1224845; active = well fitted activation curve with a large enough effect in the signal ratio in the repeat runs, not every such curve was filed as active; the % refers to the signal ratio)
Summary of the method: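 Wild-type CHO-K1 cells, plated overnight, exposed 3hr at 37C to 15 concentrations (0.76% DMSO final). Lysed, then HTRF anti-pH2AX (S139) cryptate and anti-H2AX-d2 antibodies, 24 hr room temperature; 665/620 nm emission read.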

[4] = qHTS assay to identify small molecule agonists of the hypoxia (HIF-1) signaling pathway (AID 1224846; active = well fitted activation curve with a large enough effect in the signal ratio in the repeat runs, not every such curve was filed as active; the % refers to the signal ratio)
Summary of the method: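 Measured by blue/green FRET after loading CCF4-AM: beta-lactamase expressed from a hypoxia response element in ME-180 cells. Test agents were delivered in DMSO and left 17 hrs; cells had been plated 5 hrs earlier in low-serum (0.5% dialyzed FBS) medium.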

[5] = qHTS assay to identify small molecule agonists of H2AX - cell viability counter screen (AID 1224847; calls by dose curve; also: top concentration of the series differs between compounds; nearly all actives have a fitted effect of over 30% in size)
Summary of the method: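 Read-out: CellTiter-Glo luminescence, 30 min RT. Cells: wild-type CHO-K1, 1000/well, 10% FBS, plated overnight at 37C. Treatment: 15 concentrations, 3 hr, 37C, 0.76% DMSO.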

[6] = qHTS assay to identify small molecule antagonists of the estrogen related receptor (ERR) signaling pathway from Tox21 library (AID 1224848); also: nearly all actives have a fitted effect of over 50% in size
Summary of the method: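 ERR reporter cell line (from NTP) seeded 2,000 cells/well, rested 6 h at 37 C/5% CO2, then pin-dosed with compounds in DMSO. After 18 h at 37 C, ONE-Glo added; luminescence read after 30 min at room temperature.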

[7] = qHTS RealTime-Glo MT Cell Viability Assay in HepG2 cells - 24 hour (AID 1224867); also: nearly all actives have a fitted effect of over 50% in size
Summary of the method: (§1)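 HepG2 suspension premixed with RealTime-Glo reagents is plated at 600 cells per well and left 5 h at 37 C/5% CO2. Compounds in DMSO then go in, and bioluminescence reflecting viable cell number is recorded over 40 h.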

[8] = qHTS RealTime-Glo MT Cell Viability Assay in HEK293 cells - 32 hour (AID 1224868); also: nearly all actives have a fitted effect of over 50% in size; also: potency is read from the fitted curve at half-maximal effect
Summary of the method: (§2)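 Reads taken at 0, 8, 16, 24, 32 and 40 h from the same wells. HEK293 cells (600/well) carried RealTime-Glo reagents from seeding, with compound added after a 5 h settle at 37 C.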

[9] = A CellTox Green Cytotoxicity Assay to monitor cytotoxicity in HEK293 cells - 0 hour (AID 1224869); also: nearly all actives have a fitted effect of over 50% in size
Summary of the method: (§3)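 Each value comes from one timepoint of a single continuous run in which HEK293 cells with CellTox Green were exposed to compound for up to 40 h at 37 C, dye fluorescence rising with cell death.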

[10] = qHTS RealTime-Glo MT Cell Viability Assay in HepG2 cells - 40 hour (AID 1224870); also: nearly all actives have a fitted effect of over 50% in size
Summary of the method: (§4)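 HepG2 cells (600/well) mixed with RealTime-Glo MT reagent, settled 5 h at 37 C/5% CO2 before compound addition. Nonlytic NanoLuc luminescence from viable-cell prosubstrate reduction read repeatedly during 40 h treatment at 37 C.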

[11] = A CellTox Green Cytotoxicity Assay to monitor cytotoxicity in HEK293 cells - 40 hour (AID 1224871); also: nearly all actives have a fitted effect of over 45% in size
Summary of the method: as §3

[12] = qHTS RealTime-Glo MT Cell Viability Assay in HEK293 cells - 16 hour (AID 1224872); also: nearly all actives have a fitted effect of over 50% in size; also: potency is read from the fitted curve at half-maximal effect
Summary of the method: as §2

[13] = qHTS RealTime-Glo MT Cell Viability Assay in HepG2 cells - 8 hour (AID 1224873); also: nearly all actives have a fitted effect of over 55% in size
Summary of the method: as §4

[14] = qHTS RealTime-Glo MT Cell Viability Assay in HEK293 cells - 40 hour (AID 1224874); conditions: RealTime-Glo luminescence; max response: stronger effect = lower value; also: nearly all actives have a fitted effect of over 50% in size; also: potency is read from the fitted curve at half-maximal effect
Summary of the method: (§5)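 qHTS format; HEK293 cells with NanoLuc/prosubstrate reagent, 37 C/5% CO2 for 5 h pre-dosing; compounds 23 nL in DMSO; luminescence at each time point reflects viable cells.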

[15] = A CellTox Green Cytotoxicity Assay to monitor cytotoxicity in HEK293 cells - 24 hour (AID 1224875); also: series mostly up to about 77 µM; nearly all actives have a fitted effect of over 45% in size
Summary of the method: as §3

[16] = A CellTox Green Cytotoxicity Assay to monitor cytotoxicity in HepG2 cells - 16 hour (AID 1224876); also: nearly all actives have a fitted effect of over 45% in size
Summary of the method: (§6)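 Continuous culture of HepG2 cells with a membrane-impermeant DNA dye; rising fluorescence marks dead cells. Compound exposure lasted up to 40 h at 37 C, with reads every 8 h from 0 h.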

[17] = qHTS RealTime-Glo MT Cell Viability Assay in HepG2 cells - 32 hour (AID 1224877); also: nearly all actives have a fitted effect of over 55% in size
Summary of the method: as §1

[18] = A CellTox Green Cytotoxicity Assay to monitor cytotoxicity in HepG2 cells - 24 hour (AID 1224878); also: nearly all actives have a fitted effect of over 45% in size
Summary of the method: as §6

[19] = A CellTox Green Cytotoxicity Assay to monitor cytotoxicity in HepG2 cells - 40 hour (AID 1224879); also: nearly all actives have a fitted effect of over 40% in size
Summary of the method: as §6

[20] = qHTS RealTime-Glo MT Cell Viability Assay in HEK293 cells - 0 hour (AID 1224880)
Summary of the method: as §5
% is scaled to controls: 0 for no effect and ±100 for the full control effect.

CCNc1cccc(C)c1
inactive: outcome [1] | outcome [2] | outcome [3] | outcome [4] | outcome [5] | outcome [6] | Potency [7] | Potency [8] | outcome [9] | outcome [10] | Potency [11] | Potency [12] | Potency [13] | max response [14] -1.66% and 8.48% | Potency [15] | outcome [16] | outcome [17] | Potency [18] | Potency [19] | outcome [20]

Cc1ccc2ncccc2c1
inactive: outcome [1] | outcome [2] | outcome [3] | outcome [4] | outcome [5] | outcome [6] | Potency [7] | Potency [8] | outcome [9] | outcome [10] | Potency [11] | Potency [12] | Potency [13] | max response [14] 0.634% and 3.71% | Potency [15] | outcome [16] | outcome [17] | Potency [18] | Potency [19] | outcome [20]

C=CC(=O)OCCC(=O)O
inactive: outcome [1] | outcome [2] | outcome [3] | outcome [4] | outcome [5] | outcome [6] | Potency [7] | Potency [8] | outcome [9] | outcome [10] | Potency [11] | Potency [12] | Potency [13] | max response [14] -1.71% and -0.811% | Potency [15] | outcome [16] | outcome [17] | Potency [18] | Potency [19] | outcome [20]

CC(=O)CCC=C(C)C
inactive: outcome [1] | outcome [2] | outcome [3] | outcome [4] | outcome [5] | outcome [6] | Potency [7] | Potency [8] | outcome [9] | outcome [10] | Potency [11] | Potency [12] | Potency [13] | max response [14] 10.6% and -4.31% | Potency [15] | outcome [16] | outcome [17] | Potency [18] | Potency [19] | outcome [20]

CC(C)c1cccc(C(C)C)c1
inactive: outcome [1] | outcome [2] | outcome [3] | outcome [4] | outcome [5] | outcome [6] | Potency [7] | Potency [8] | outcome [9] | outcome [10] | Potency [11] | Potency [12] | Potency [13] | max response [14] 2.88% and 7.17% | Potency [15] | outcome [16] | outcome [17] | Potency [18] | Potency [19] | outcome [20]

O=S(=O)(O)c1ccccc1
inactive: outcome [1] | outcome [2] | outcome [3] | outcome [4] | outcome [5] | outcome [6] | Potency [7] | Potency [8] | outcome [9] | outcome [10] | Potency [11] | Potency [12] | Potency [13] | max response [14] 0.0472% and -6.62% | Potency [15] | outcome [16] | outcome [17] | Potency [18] | Potency [19] | outcome [20]

CC(C)CC(C)O (stereo not given)
inactive: outcome [1] | outcome [2] | outcome [3] | outcome [4] | outcome [5] | Potency [7] | Potency [8] | outcome [9] | outcome [10] | Potency [11] | Potency [12] | Potency [13] | max response [14] 6.34% and 7.03% | Potency [15] | outcome [16] | outcome [17] | Potency [18] | Potency [19] | outcome [20]

Cc1ccc(S(=O)(=O)N=C=O)cc1
inactive: outcome [1] | outcome [2] | outcome [3] | outcome [4] | outcome [5] | outcome [6] | Potency [7] | Potency [8] | outcome [9] | outcome [10] | Potency [11] | Potency [12] | Potency [13] | max response [14] 0.611% and -0.578% | Potency [15] | outcome [16] | outcome [17] | Potency [18] | Potency [19] | outcome [20]

CN(C)c1ccc(O)c2c1C[C@H]1C[C@H]3[C@H](N(C)C)C(=O)C(C(N)=O)=C(O)[C@@]3(O)C(=O)C1=C2O
inactive: outcome [1] | outcome [2] | outcome [3] | outcome [4] | outcome [5] | Potency [7] | Potency [8] | outcome [9] | outcome [10] | Potency [11] | Potency [12] | Potency [13] | max response [14] -2.64% and -1.12% | Potency [15] | outcome [16] | outcome [17] | Potency [18] | Potency [19] | outcome [20]

O=C(O)c1ccc(S(=O)(=O)N(Cl)Cl)cc1
49.3 µM (active) and inactive: Potency [8] | Potency [12]
active: Potency [14] 43.9 µM
inactive: outcome [1] | outcome [2] | outcome [3] | outcome [4] | outcome [5] | Potency [7] | outcome [9] | outcome [10] | Potency [11] | Potency [13] | max response [14] 0.122% | Potency [15] | outcome [16] | outcome [17] | Potency [18] | Potency [19] | outcome [20]

C=C(C)C(=O)OCC(C)C
inactive: outcome [1] | outcome [2] | outcome [3] | outcome [4] | outcome [5] | Potency [7] | Potency [8] | outcome [9] | outcome [10] | Potency [11] | Potency [12] | Potency [13] | max response [14] 0.908% and 6.86% | Potency [15] | outcome [16] | outcome [17] | Potency [18] | Potency [19] | outcome [20]

CC(C)(C)c1cc(Cc2cc(C(C)(C)C)c(O)c(C(C)(C)C)c2)cc(C(C)(C)C)c1O
inactive: outcome [1] | outcome [2] | outcome [3] | outcome [4] | outcome [5] | Potency [7] | Potency [8] | outcome [9] | outcome [10] | Potency [11] | Potency [12] | Potency [13] | max response [14] 3.98% and -14.3% | Potency [15] | outcome [16] | outcome [17] | Potency [18] | Potency [19] | outcome [20]

CCCCCCCO
inactive: outcome [1] | outcome [2] | outcome [3] | outcome [4] | outcome [5] | Potency [7] | Potency [8] | outcome [9] | outcome [10] | Potency [11] | Potency [12] | Potency [13] | max response [14] 10.9% and 3.74% | Potency [15] | outcome [16] | outcome [17] | Potency [18] | Potency [19] | outcome [20]
